# Measured values: PubChem BioAssay (EPA / NIEHS)
# Records with an inconclusive call do not appear. Active and inactive are the calls of the source. Rule for the calls: active = hit-call score of the fitted dose curve at least 0.9, where 1 is the maximum; inconclusive = response in the unintended direction; inactive = score below 0.9.
# Target: Ratio of Nucleoli Translocation and Cytoplasm, AR (gene 367) (UniProt P10275)
# Test: UPITT_HCI_U2OS_AR_TIF2_Nucleoli_Cytoplasm_Ratio_Antagonist: University of Pittsburgh U2OS Androgen Receptor-Transcriptional Intermediary Factor 2 (AR-TIF2) Antagonism High Content Imaging Assay for Ratio of Nucleoli Translocation and Cytoplasm (AID 2283999);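 note: antagonists lower the DHT-driven ratio of nucleolar to cytoplasmic red signal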
# Text: UPITT_AR_TIF2_PPIB is a cell-based, high-content imaging assay that uses U2OS, a human osteosarcoma cell line, expressing a human androgen receptor fused to red fluorescent protein and the coactivator TIF2 fused to green fluorescent protein. UPITT_HCI_U2OS_AR_TIF2_Nucleoli_Cytoplasm_Ratio_Antagonist is one of four assay components measured from the UPITT_AR_TIF2_PPIB assay. It is designed to make measurements of the ratio of red fluorescence localized in the nucleolar region of the cell nucleus to red fluorescence localized in the cytoplasm as detected with high-content fluorescent imaging.Data from the assay component UPITT_HCI_U2OS_AR_TIF2_Nucleoli_Cytoplasm_Ratio_Antagonist was analyzed into 1 assay endpoint. This assay endpoint, UPITT_HCI_U2OS_AR_TIF2_Nucleoli_Cytoplasm_Ratio_Antagonist, was analyzed in the positive analysis fitting direction relative to DHT as the baseline of activity. Using a type of binding reporter, measures of receptor for loss-of-signal activity can be used to understand the binding at the pathway-level as it relates to the gene AR.
# Daughter plates containing 2 uL of 10 mM compounds in DMSO were prepared and replicated from the 384-well Library of Pharmacologically Active Compounds (LOPAC) master plates using the Bravo outfitted with a 384-well transfer head. Aluminum adhesive plate seals were applied with an Abgene Seal-IT 100 (Rochester, NY) plate sealer, and the plates were stored at -20 C in a Matrical MatriMinistore (Spokane, WA) automated compound storage and retrieval system. For screening, LOPAC daughter plates were withdrawn from -20C storage, thawed to ambient temperature, centrifuged 1-2 min at 50 g, and the plate seals were removed before the transfer of 98 uL of serum-free tissue culture medium (SFM) into wells using the BioTek Microflo liquid handler (BioTek, Winooski, VT) to generate a 200 uM intermediate stock concentration of library compounds (2.0% DMSO). The diluted compounds were mixed by repeated aspiration and dispensation using a 384-well P30 dispensing head on the Evolution P3 (EP3) liquid handling platform (PerkinElmer, Waltham, MA) and then 5 uL of diluted compounds was transferred to the wells of assay plates. In the LOPAC screen, compounds were individually tested at a final concentration of 20 uM (0.2% DMSO). After the diluted compounds had been transferred from the daughter plates to the primary HCS assay plates, aluminum adhesive plate seals were applied and the diluted daughter plates were stored frozen at -20C. To confirm active compounds identified in the primary screen, we withdrew the LOPAC daughter plates containing the 200 uM intermediate concentration of library compounds (2.0% DMSO) from -20C storage, thawed them to ambient temperature, centrifuged them for 1-2 min at 50 g, and removed the plate seals. A work list was generated to direct the Multiprobe Janus liquid handling platform (PerkinElmer) to cherry pick 75 uL from the wells of the diluted daughter plates that were flagged active in the primary screen and to reformat these into a 384-well plate hit confirmation daughter plate. Five microliters of primary HCS active compounds was then transferred into triplicate wells of assay plates using a 384-well P30 dispensing head on the Evolution P3 (EP3) liquid handling platform (PerkinElmer). […] Daughter plates containing 2 uL of the serially diluted compounds in DMSO were prepared and replicated from the 384-well serial dilution master plates using the Bravo outfitted with a 384-well transfer head. Aluminum adhesive plate seals were applied and plates were stored at -20C. For testing in the bioassays, daughter plates were withdrawn from -20C storage, thawed to ambient temperature, centrifuged for 1-2 min at 50 g, and the plate seals were removed before the transfer of 38 uL of SFM into wells using the BioTek Microflo liquid handler (BioTek) to generate an intermediate stock concentration of library compounds ranging from 1.95 to 500 uM (5.0% DMSO). […]
# Chain of Ratio of Nucleoli Translocation and Cytoplasm, AR (gene 367) (P10275 whole entry, looked up): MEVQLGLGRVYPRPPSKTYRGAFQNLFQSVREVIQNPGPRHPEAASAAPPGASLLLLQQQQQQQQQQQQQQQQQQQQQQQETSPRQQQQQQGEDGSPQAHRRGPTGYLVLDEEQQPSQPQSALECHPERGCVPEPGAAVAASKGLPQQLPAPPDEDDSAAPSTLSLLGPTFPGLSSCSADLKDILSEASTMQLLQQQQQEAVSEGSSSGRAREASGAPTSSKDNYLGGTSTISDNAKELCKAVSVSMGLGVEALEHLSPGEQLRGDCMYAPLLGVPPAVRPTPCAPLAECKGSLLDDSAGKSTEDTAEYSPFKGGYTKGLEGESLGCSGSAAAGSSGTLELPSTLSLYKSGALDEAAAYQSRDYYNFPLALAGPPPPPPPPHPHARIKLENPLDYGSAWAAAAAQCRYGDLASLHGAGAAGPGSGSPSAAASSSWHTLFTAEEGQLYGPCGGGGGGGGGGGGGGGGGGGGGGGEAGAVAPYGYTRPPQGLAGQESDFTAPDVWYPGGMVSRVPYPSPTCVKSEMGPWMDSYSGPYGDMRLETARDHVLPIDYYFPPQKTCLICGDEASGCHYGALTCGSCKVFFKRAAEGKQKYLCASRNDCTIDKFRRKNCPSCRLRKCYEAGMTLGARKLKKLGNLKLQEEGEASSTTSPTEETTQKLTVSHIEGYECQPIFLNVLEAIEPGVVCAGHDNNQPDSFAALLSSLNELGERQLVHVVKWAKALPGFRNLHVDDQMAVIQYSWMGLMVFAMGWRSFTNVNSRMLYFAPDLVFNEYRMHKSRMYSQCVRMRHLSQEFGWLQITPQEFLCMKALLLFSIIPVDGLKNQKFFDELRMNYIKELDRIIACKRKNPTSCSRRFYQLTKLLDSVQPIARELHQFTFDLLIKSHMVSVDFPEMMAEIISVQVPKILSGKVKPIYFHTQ
Compound,outcome,AC50
OCCO,inactive,
Cc1c2ccccc2c(C)c2c1ccc1ccccc12,inactive,
CCN(Cc1cccnc1)C(=O)c1cccc(Cl)c1[C@]1(C)C(=O)N(Cc2ccc(OC)cc2OC)c2ccc(Cl)cc21,inactive,
O=C(O)Cn1c(=O)n(Cc2ccc(Br)cc2F)c(=O)c2ccc(Cl)cc21,inactive,
O=C(Nc1ccc(Cl)cc1)Nc1ccc(Cl)c(Cl)c1,inactive,
CN(C[C@@H](CC[N+]12CCC(C3CCCCC3)(CC1)CC2)c1ccc(Cl)c(Cl)c1)C(=O)c1cc(C(F)(F)F)cc(C(F)(F)F)c1,,29.6 µM (active)
CCCCCCCCCC(=O)O,inactive,
NC(=O)c1nc(-c2cccc(-c3cc(F)ccc3OCC(F)(F)C(F)(F)F)c2)n[nH]1,inactive,
O=c1c(-c2ccc(O)cc2)coc2cc(O)cc(O)c12,inactive,
COc1cc(C(=O)NC2CCN(C)CC2)ccc1Nc1ncc2c(n1)N(C1CCCC1)CC(F)(F)C(=O)N2C,inactive,
COCC(C)OCC(C)OCC(C)O (configuration not stated),inactive,
NCc1cccc(C2CCN(C(=O)c3ccc(C#Cc4ccccc4F)o3)CC2)c1,,27.2 µM (active)
CN(C)c1ccc(C(=C2C=CC(=[N+](C)C)C=C2)c2ccc(N(C)C)cc2)cc1,,2.66 µM (active)
Cc1ccc(C(C)C)cc1,inactive,
Oc1ccc2ccccc2c1,inactive,
CCCCOC(=O)c1ccc(O)cc1,inactive,
CCCC(=O)OCCC(C)C,inactive,
